Sfp inh: qHTS Assay for Inhibitors of Bacillus subtilis Sfp phosphopantetheinyl transferase (PPTase); 4'-phosphopantetheinyl transferase ffp (Bacillus subtilis), Q9F4F7; Biochemical Sfp PPTase activity, qHTS; Potency, µM, without a hit: largest response in the series, negative = inhibition, hits mostly inhibitors; 3.5% of 310,000 active;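 note: the enzyme is Sfp with the accession as filed and its product quenches rhodamine fluorescence; 0% = enzyme reaction without inhibitor and -100% = no enzyme wells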
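Fluorescence-quenching assay with 15 nM Sfp, 5 uM rhodamine-CoA and 12.5 uM BHQ-2-labelled ybbR peptide in pH 7.6 Hepes/MgCl2 buffer. Enzyme was pre-incubated with compound for 15 min at room temperature. Rate was taken from the 30-min fluorescence change (525/598 nm).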
PLK1 PBD block: qHTS for Inhibitors of PLK1-PDB (polo-like kinase 1 - polo-box domain): Primary Screen; AID 720504, 2013; 2.8% of 360,000 active; Potency, µM, inactives show max response, negative = inhibition, hits mostly inhibitors; Serine/threonine-protein kinase PLK1 (Homo sapiens), P53350; Plk1 PBD binding of FITC phosphopeptide, fluorescence polarization; note: series mostly up to about 57 µM; % is set by controls: 0 for no effect and ±100 for the full control effect; nearly all actives have a fitted effect of over 65% in size
JMJD2A Tudor: qHTS Assay for Inhibitors of JMJD2A-Tudor Domain; Lysine-specific demethylase 4A (Homo sapiens), O75164; AlphaScreen JMJD2A-Tudor / H3K4me3 peptide binding; Potency, µM (doses to about 114 µM), for the others: top-dose activity change, negative = inhibition, usual class: inhibitors; 4.4% of 390,000 active; note: % is set by controls: 0 for no effect and ±100 for the full control effect; nearly all actives have a fitted effect of over 50% in size
BAZ2B block: qHTS Assay for Inhibitors of BAZ2B | Bromodomain adjacent to zinc finger domain protein 2B (Homo sapiens), Q9UIF8 | AlphaScreen BAZ2B-H3K14Ac peptide displacement | 4.4% of 360,000 active | Potency, µM (highest dose often 114 µM), for inactives: at the top dose activity change, negative = inhibition, most hits filed as inhibitors; note: % is set by controls: 0 for no effect and ±100 for the full control effect; nearly all actives have a fitted effect of over 60% in size
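BAZ2B (50 nM) with biotin-H3(5-23)K14Ac peptide (50 nM) in PBS pH 7.4, 0.01% Tween-20, preformed 30 min, then compound 30 min at room temperature; top concentration 110uM. AlphaScreen streptavidin donor/nickel chelate acceptor beads (10 ug/mL final), 20 min dark, signal read.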
HP1b chromo inh: HTS for Inhibitors of HP1-beta Chromodomain Interactions with Methylated Histone Tails | Potency, µM (doses to about 114 µM), inactives show at the top dose activity change, negative = inhibition, most hits filed as inhibitors | Chromobox protein homolog 1 (Homo sapiens), P83916 | AID 540317, 2011 | 0.56% of 390,000 active | AlphaScreen HP1-beta / biotin-H3K9me3 peptide binding; note: nearly all actives have a fitted effect of over 70% in size
Target sequence (P83916 whole entry, looked up): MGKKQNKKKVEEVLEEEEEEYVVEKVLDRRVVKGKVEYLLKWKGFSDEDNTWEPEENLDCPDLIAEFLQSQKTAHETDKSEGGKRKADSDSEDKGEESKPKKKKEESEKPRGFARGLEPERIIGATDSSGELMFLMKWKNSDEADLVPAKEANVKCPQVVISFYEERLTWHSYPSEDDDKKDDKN
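AlphaScreen: HP1-beta (50 nM) preformed 30 min with biotin-H3(1-18)K9me3 peptide (50 nM) in PBS pH 7.4, 0.01% Tween-20. Compound added for 30 min at RT, then streptavidin donor/nickel chelate acceptor beads (10 ug/mL) for 30 min.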
G9a block: qHTS Assay for Inhibitors of Histone Lysine Methyltransferase G9a; G9a H3K9 monomethylation, AlphaScreen, 2 h; Potency, µM (titrated, usually from 102 µM), without a hit: at the highest dose activity, negative = inhibition, hits mostly inhibitors; 8.8% of 350,000 active; note: % is set by controls: 0 for no effect and ±100 for the full control effect; nearly all actives have a fitted effect of over 75% in size
Target sequence (Q96KQ7 913-1193 limits assumed): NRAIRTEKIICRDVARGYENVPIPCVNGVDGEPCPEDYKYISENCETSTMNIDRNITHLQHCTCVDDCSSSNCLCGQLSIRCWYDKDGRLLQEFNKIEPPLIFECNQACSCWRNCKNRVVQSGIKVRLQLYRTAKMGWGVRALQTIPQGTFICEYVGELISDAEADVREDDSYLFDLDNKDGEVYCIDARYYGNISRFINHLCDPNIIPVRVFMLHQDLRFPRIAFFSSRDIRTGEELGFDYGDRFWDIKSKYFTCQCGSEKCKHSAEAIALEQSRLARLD
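Signal arises when biotinylated H3K9 peptide, once monomethylated, bridges streptavidin donor and antibody-captured acceptor beads. Enzyme at 20 nM was preincubated 15 min with test compounds; peptide 500 nM and SAM 20 uM then reacted for 2 h.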
An asterisk follows results filed as active; ? = inconclusive; . = no result shown; ! = not active in a repeat; [ ] = another dose, or the depositor's remark. An excerpt weighted towards active compounds, which were near 12% of everything screened. Calls come from the whole dose curve; as a rule, active = well fitted curve in the direction sought with a large enough effect; inconclusive = small, poorly fitted or top-dose-only effect, or another doubt; inactive = no such curve, though single readings can be large; an effect the other way counts as inactive or inconclusive. Potency is the fitted concentration of half-maximal effect.

SMILES | Sfp inh | PLK1 PBD block | JMJD2A Tudor | BAZ2B block | HP1b chromo inh | G9a block
C[C@H]1Cc2c(COc3ccccc3)nc3c(c2CO1)CN(C(=O)c1cc(I)ccc1F)CC3 | 5% | . | . | . | . | .
COCCCN=C1NN=C(c2cc(C)n(Cc3ccccc3Cl)c2C)CS1 | ? | -21% | ? | 40µM* | ? | 28µM*
Cc1cc(OCCN2CCOCC2)ccc1[N+](=O)[O-] | ? | -13% | 0.71µM* | 50µM* | ? | 7.9µM*
O=C(c1cnccn1)N1CCC2(CCCN(c3cccc(-c4ccccc4)c3)C2)CC1 | -18% | . | . | . | . | -20%[12.7 µM]
CC(C)(C)NC(=O)c1cnn(-c2ccccc2)c1C1CCN(C(=O)OC(C)(C)C)CC1 | . | . | 5% | 8%[57.1 µM] | 43% | -3%[59 µM]
Cc1ccc(C(=O)Nc2ccc(C(=O)O)cc2)cc1S(=O)(=O)N1CCC(C)CC1 | . | . | 1% | -1% | 48% | 3%[59 µM]
CCOC(=O)c1c(NC(=S)NC)sc2c1CC(C)(C)SC2 | 20µM* | 24µM* | -20% | -6% | 20% | ?
CCOC(=O)CNS(=O)(=O)c1cc(-c2nn(C)c(=O)c3ccccc23)ccc1C | 11% | -8% | ? | 56µM* | -7% | ?
O=C1Cc2cc(S(=O)(=O)N3CCN(c4ccc(Cl)cc4)CC3)ccc2N1 | . | . | -34%[229 µM] | . | . | .
COc1cc2c(OC(C)=O)c3c(c(-c4ccc5c(c4)OCO5)c2cc1OC)C(=O)OC3 | -11% | -5% | 89µM*! | -5% | ? | -10%[59 µM]
Cc1cccc(Nc2nc3c(S(=O)(=O)c4ccc(Br)cc4)nnn3c3ccsc23)c1C | . | . | -8% | -13% | 16% | -20%[59 µM]
COc1ccc(/C=N/NC(=O)COc2cccc3ccccc23)c(C(=O)O)c1OC | -8% | -19% | -16% | ? | 11% | 14µM*
COc1ccc2ccccc2c1CN1CCN(C)CC1 | 1% | -2% | 28% | -29% | 25% | -30%[59 µM]
Cc1cc(C)nc(Nc2cccc(C(F)(F)F)c2)n1 | 6% | 0% | -3% | 8% | 39% | 50µM*
COc1ccc(OC)c(NC(=O)CSc2nccn2Cc2ccco2)c1 | 13% | -15% | -33% | -36% | -3% | 50µM*
c1ccc2nc(N3CCCC3)c(N3CCCC3)nc2c1 | 7% | -3% | 236% | 259% | 380% | 17%[12.7 µM]
O=C(NCc1ccccc1Cl)c1c2c(nc3ccccc13)C(=O)N(C1CCCCC1)C2 | . | . | -20% | ? | 6% | 0%[59 µM]
CC(C)c1ccc2c(c1)-c1ccccc1S(=O)(=O)N2CC(=O)N1CCCCC1 | . | . | -16% | -11% | 39% | -29%[59 µM]
CCc1cccc(C)c1NC(=S)NCCc1c(C)[nH]c2ccc(C)cc12 | 14% | -1% | 45µM* | 25µM* | ? | 45µM*
CC1CCCCN1S(=O)(=O)c1ccc(C(=O)Nc2sc3c(c2C(N)=O)CC(C)(C)NC3(C)C)cc1 (centres undefined) | . | . | -22% | -1% | 26% | -24%[59 µM]
CCOC(=O)c1c(-c2ccsc2)csc1N | 56µM* | -10% | ? | 15% | -22% | 48%[59 µM]
N#Cc1cnc(Nc2nc3ccccc3o2)nc1-c1ccccc1 | 11% | -20% | -23% | -3% | 34% | 2%[12.7 µM]
O=C1ON=C(c2ccc(Cl)c([N+](=O)[O-])c2)/C1=C/c1cccc([N+](=O)[O-])c1O | . | -4% | 20µM* | 6% | 7% | ?
OC(c1ccccc1)(c1ccccc1)c1nccn1-c1ccccc1 | . | -2% | -20% | . | 9%[57 µM] | .
COc1ccc(-n2c(Cc3cccn3C)nnc2SCC(=O)Nc2ccc(F)cc2)cc1 | -16% | 4% | -26% | ? | 3% | 35µM*
SMILES | Sfp inh | PLK1 PBD block | JMJD2A Tudor | BAZ2B block | HP1b chromo inh | G9a block
O=c1c2ccccc2sn1-c1cccc(Cl)c1 | . | 3µM* | . | . | . | .
O=C1C2=C(CCCC2)C(=O)N1c1cccc(OCCBr)c1 | 17% | -5% | 6%[57.1 µM] | -6% | 45% | 40µM*
COCCn1c(SCC(=O)N(C)c2ccccc2)nc2c([nH]c3ccccc32)c1=O | 2% | 6% | -1% | -5% | 30% | .
Cc1ccc(-c2cnc(C(O)c3ccc(Cl)cc3C)[nH]2)cc1 (centres undefined) | . | 3% | . | . | . | .
CC(C)(C)c1ccc(C(=O)CC(Sc2ccc(Cl)cc2)C(=O)O)cc1 (centres undefined) | 20µM* | 11µM* | 9% | -3% | 56% | 45µM*
O=C(Nc1ccc(N2CCOCC2)c(Cl)c1)c1ccco1 | 4% | -8% | -18% | 3% | 29% | -2%[2.33 µM]
CSc1ccc(Cl)c(C(=O)Nc2ccc(N3CCOCC3)cc2)c1 | -6% | -12% | -34% | ? | 2% | 50µM*
O=S(=O)(c1ccc2c(c1)CCCC2)N1CCNCC1 | . | -3% | -10% | 4% | 17% | 6%[12.7 µM]
Cc1onc(-c2ccccc2)c1C(=O)Nc1sc2c(c1C#N)CCC2 | -83% | ? | 50µM* | ? | ? | ?
COC(=O)C1=C(C)C(c2ccc(OC)cc2)NC(=S)N1 (centres undefined) | 8% | -9% | -21%[57.1 µM] | 0%[57.1 µM] | 39% | 21%[12.7 µM]
COCCCNc1oc(-c2ccc(COc3ccc(Cl)cc3)o2)nc1C#N | . | . | ? | ? | -28% | 8.9µM*
COc1cc(/C=N/NC(=O)c2cccc(S(=O)(=O)N3CCCC3)c2)ccc1O | . | -7% | -24% | 3% | 15% | 5%[0.501 µM]
CCOC(=O)c1ccc(Nc2nc3nonc3nc2Nc2cccc(C)c2C)cc1 | . | . | ? | 22µM* | -1% | -50%[59 µM]
CC(=O)Nc1sc(N)nc1-c1ccccc1 | ? | -10% | -28% | 4% | 12% | ?
Cc1cc(C)c([N+](=O)[O-])cc1-c1ccc(/C=N/c2c(-c3ccco3)nc3ccccn23)o1 | ? | -6% | 6.3µM* | 10µM* | ? | 17%[0.501 µM]
Cc1cc(C)n2nc(C(=O)NCc3ccccc3)cc2n1 | ? | 21µM* | -22% | 22% | ? | ?

Screens (PubChem)
